An excerpt weighted towards active compounds, which were near 7.5% of everything screened.
ELG1 genotox = inducers of genotoxicity in HEK293T ELG1-luciferase cells; hit rate 1.3% among 330,000; HEK293T ELG1-luciferase reporter, luminescence, 16 h; Potency, µM (doses to about 46 µM), without a hit: top-dose activity change, positive = activation, usual class: activators; note: % of control where 0% means no effect; nearly all actives have a fitted effect of over 60% in size
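Reporter readout depends on ELG1 protein level, which increases with genetic stress. After 16 hr compound exposure at 37 °C, luciferase activity was quantified using ONE-Glo.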
KinaseGlo FLuc = counter-screen: inhibitors of Kinase-Glo firefly luciferase; Kinase-Glo luciferase, ATP luminescence, 8 min; Potency, µM (highest dose often 38.3 µM), for the others: top-dose activity change, negative = inhibition, actives largely listed as inhibitors; hit rate 0.28% among 200,000; AID 1379; note: % is set by controls: 0 for no effect and ±100 for the full control effect; nearly all actives have a fitted effect of over 60% in size
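Luminescence was the read-out, taken after 8-minute incubation at ambient temperature. Luciferase turned over luciferin with 10 uM ATP in imidazole pH 7.2 buffer containing KCl, MgCl2, Tween 20 and BSA.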
FLuc modulator = firefly luciferase modulation, counter-screen for miR-21 project | P08659 | purified FLuc, Km substrates, luminescence inhibition | Potency, µM (doses to about 57.5 µM), without a hit: at the highest dose activity change, negative = inhibition, actives largely listed as inhibitors | hit rate 6.9% among 360,000;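 note: plate controls were vehicle for no effect and reference inhibitor for full effect; nearly all actives have a fitted effect of over 55% in size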
Target sequence (P08659 whole entry, looked up): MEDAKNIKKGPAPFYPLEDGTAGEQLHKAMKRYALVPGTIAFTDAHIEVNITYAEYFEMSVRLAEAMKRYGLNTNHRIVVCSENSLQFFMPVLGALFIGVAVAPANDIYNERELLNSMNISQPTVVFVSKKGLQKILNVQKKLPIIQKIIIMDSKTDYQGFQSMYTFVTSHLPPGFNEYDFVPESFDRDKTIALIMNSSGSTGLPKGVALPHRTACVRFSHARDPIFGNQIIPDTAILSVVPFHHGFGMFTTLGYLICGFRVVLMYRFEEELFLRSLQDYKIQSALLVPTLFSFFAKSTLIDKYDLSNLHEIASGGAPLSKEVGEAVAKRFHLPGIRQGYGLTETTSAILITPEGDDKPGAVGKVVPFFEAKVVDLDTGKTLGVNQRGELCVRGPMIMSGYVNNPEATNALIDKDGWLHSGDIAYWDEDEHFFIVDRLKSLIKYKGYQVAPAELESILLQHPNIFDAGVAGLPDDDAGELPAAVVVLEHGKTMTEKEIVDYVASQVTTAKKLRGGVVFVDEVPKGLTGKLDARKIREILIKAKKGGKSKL
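Purified P. pyralis luciferase (10nM final) with 10uM D-luciferin and 10uM ATP (Km levels) in 50mM Tris acetate pH 7.5, 10mM Mg acetate, 0.01% Tween-20, 0.05% BSA; qHTS 6-point titration, ~60 µM downward; luminescence read.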
NPC1 promoter act = NPC1 promoter activation; Huh7 NPC1 promoter luciferase reporter, 24 h; Potency, µM (doses to about 9.22 µM), for the others: top-dose activation, most hits filed as activators; hit rate 2.4% among 320,000; note: % of control where 0% means no effect; nearly all actives have a fitted effect of over 60% in size
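In 1536-well qHTS, Huh7 cells harboring an NPC1 promoter–luciferase construct received compound for 24 h; activation was quantified by luminescence following luciferase reagent addition.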
SMN2 splice enh = SMN2 splice variant enhancement. AID 1458. hit rate 2.8% among 210,000. Potency, µM (highest dose often 46.1 µM), inactives show at the highest dose activity change, positive = activation, most hits filed as activators. HEK293 SMN2-luciferase splicing reporter, luminescence, 30-36 h; note: % of control where 0% means no effect; nearly all actives have a fitted effect of over 55% in size
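HEK293 cells carry an SMN2 minigene-luciferase reporter in which exon 7 inclusion puts luciferase in frame. Cells were seeded at 2000 cells/well, attached for 10-12 hours, then exposed to compounds for 30-36 hours at 37C before ONE-Glo luminescence.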
Rab9 promoter act = activates the Rab9 promoter. Huh7 Rab9 promoter-luciferase reporter, luminescence, 24 h. Potency, µM (highest dose often 9.22 µM), for the others: at the top dose activation, negative = inhibition, hits mostly activators. hit rate 2.8% among 320,000. AID 485297; note: % of control where 0% means no effect; nearly all actives have a fitted effect of over 60% in size
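Stable Rab9-luc Huh7, 1500 cells/well, 2 h settle; cmpd in DMSO, 24 h, 37 °C/5% CO2; luciferase reagent 10 min RT; luminescence.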
An asterisk follows results filed as active; ? = inconclusive; / = no result shown; [ ] = another dose, or the depositor's remark. Calls come from the whole dose curve; as a rule, active = well fitted curve in the direction sought with a large enough effect; inconclusive = small, poorly fitted or top-dose-only effect, or another doubt; inactive = no such curve, though single readings can be large; an effect the other way counts as inactive or inconclusive. Potency is the fitted concentration of half-maximal effect.

SMILES | ELG1 genotox | KinaseGlo FLuc | FLuc modulator | NPC1 promoter act | SMN2 splice enh | Rab9 promoter act
O=C(N/N=C/c1cccc([N+](=O)[O-])c1)c1c[nH]c2ccccc12 | 12% | / | 17µM* | 2.2µM* | / | ?
Cc1ccccc1OCC(=O)Nc1ccccc1CO | 1% | 1% | ? | 14% | 20% | -6%
Cc1cc(C)c2nc(N3CCC(C(=O)NCCCN4CC(C)CC(C)C4)CC3)sc2c1 (stereo not given) | 15% | 0% | ? | 4% | -34% | 26%
COc1cc(C(=O)O)ccc1OCc1ccncc1 | -5% | / | 0% | 0% | / | 0%
CC(C)(O)C#Cc1ccc(C(=O)NCCC(=O)O)s1 | 1% | 0% | 8% | 0% | 7% | -6%
Cc1cc(C)c2c(CN3CCC(C)CC3)cc(=O)oc2c1 | ? | / | 15µM* | ? | / | ?
CC(=O)c1ccc(NC(=O)CN2C(=O)NC3(CCc4ccccc43)C2=O)cc1 (stereo not given) | -1% | / | / | / | / | /
Cc1cccnc1NC(=S)NC(=O)c1cccs1 | ? | -17% | 13µM* | ? | 3.2µM* | 3.5µM*
CCOC(=O)/C(C)=N/NC(C)=O | / | -1% | / | / | 0% | /
Cc1ccc(C(=O)Nc2ccc3c(c2)C(=O)NC3=O)cc1 | 19% | / | ? | -2% | / | 14%
COc1ccc(NC(=O)CSC2=Nc3ccccc3C3=NC(CCC(=O)NC4CCCCC4)C(=O)N23)cc1Cl (stereo not given) | / | / | 4% | / | -2% | /
COc1ccc(NC(=O)CSCC(=O)Nc2ccccc2C(=O)N2CCCCC2)cc1 | -1% | / | 2% | -1% | / | -2%
COc1ccc(NC(=O)CSc2nnc(NC(=O)c3ccc(S(=O)(=O)N4CCOCC4)cc3)s2)cc1 | ? | 0% | 2.7µM* | 13% | ? | 8%
CCOC(=O)CSc1nc(N)nc(C)c1Cl | -4% | 0% | 24µM* | 1% | / | -2%
O=C(CN1CCCc2ccccc21)N/N=C/c1ccccc1 | 2% | 0% | -15% | -6% | -3% | 0%
COc1ccc(CC(=O)N/N=C(/C)CC(=O)N(C)c2ccccc2)cc1 | 16% | / | 0% | 2% | / | 2%
CCOc1ccc(CNc2cc(C)nc3nc(-c4cccc(C)c4)nn23)cc1OC | / | / | 5.4µM* | / | / | /
Cc1cc(/C=N/n2cnnc2)c(C)n1-c1ccccc1 | 7% | -2% | ? | 4% | 22% | -1%
Cc1cc2nc(-c3cccc(NC(=O)CSc4ccc(Cl)cc4)c3)oc2cc1C | / | / | 1.9µM* | / | 1% | /
CCCC1CCc2c(sc(NC(=O)c3cccs3)c2C(N)=O)C1 (stereo not given) | 5% | -1% | 3.4µM* | ? | 4% | ?
O=C(C1CCC(=O)N(C2CCCC2)C1)N1CCC(Oc2ccccc2Cl)CC1 (stereo not given) | -11% | / | 3% | -5% | / | -7%
COc1cccc(C(=O)Nc2ccccc2F)c1 | ? | -27% | ? | 21% | 11µM* | ?
O=C(CCSc1ccccc1)NC1CCCC1 | ? | -3% | 15µM* | 3% | 21% | 1%
O=C(N/N=C/c1cccnc1)c1cc(-c2ccc(Br)cc2)nc2ccccc12 | -4% | / | 6.7µM* | -16% | / | 0%
O=C(N/C=C/c1ccco1)OCc1ccccc1 | ? | -3% | 11µM* | ? | 13µM* | 3.5µM*
SMILES | ELG1 genotox | KinaseGlo FLuc | FLuc modulator | NPC1 promoter act | SMN2 splice enh | Rab9 promoter act
CCOC(=O)N1CCN(C(=O)CN2C(=O)c3ccccc3S2(=O)=O)CC1 | ? | / | 3% | 1% | / | 16%
COc1ccc(NC2CCCN(C(=O)c3cc(CC(C)C)nc(N)n3)C2)cc1 (stereo not given) | 2% | / | 3% | 0% | / | 1%
CC1CCc2c(sc3ncn(Cc4ccc(C(=O)O)cc4)c(=O)c23)C1 (stereo not given) | ? | 3% | 21µM* | 20% | 28% | 19%
Cc1ccc(C(=O)N/N=C\c2ccc[nH]2)cn1 | 16% | -2% | ? | 1% | -21% | 1%
O=[N+]([O-])c1cccc(-c2noc(-c3cccs3)n2)c1 | 15µM* | / | 2.7µM* | 3.5µM* | / | 2.5µM*
O=C(O)/C(=C1\OC(=O)c2ccccc21)c1ccccc1 | 1% | 4% | 27µM* | -5% | 14% | -3%
Cc1ccc(S(=O)(=O)N(Cc2ccccc2)c2ccccc2C(=O)N2CCCCC2)cc1 | -1% | / | -5% | 0% | / | 3%
CCCC(=O)Nc1nnc(-c2ccc3c(c2)OCO3)s1 | ? | / | -14% | 22% | / | ?
CC(=O)Nc1nccc(-c2cc(-c3ccccc3)no2)n1 | ? | / | ? | 3.5µM* | / | 2.2µM*
O=C1NC(=O)c2cc3ccccc3cc21 | 4% | / | ? | 2% | / | 0%
O=C(/C=C/c1ccc(OC2CSC2)cc1)c1ccc(Cl)cc1 | 6% | -2% | 11µM* | -4% | 5% | 0%
Oc1ccc(N=Cc2ccc(OCc3ccccc3)cc2)cc1 | ? | -6% | 13µM* | -4% | / | -3%
N#CC1=C(Nc2ccc(Br)cc2)CCC1 | ? | -7% | -22% | 0% | / | 7%
CC1CC(C)(C)Nc2ccc(N=O)cc21 (stereo not given) | 12% | -4% | -11% | -8% | -102% | 18%
O=S(=O)(Nc1nc2c(s1)CCCC2)c1ccc2ccccc2c1 | -2% | 24% | 1% | 0% | -41% | -2%
Cc1oc(C(C)(C)C)cc1C(=O)Nc1cccc(C(=O)O)c1 | ? | -4% | 12µM* | 0.71µM* | ? | 3.2µM*
CN1CCC(N2CCN(c3cccc(C(F)(F)F)c3)CC2)CC1 | -9% | 2% | 4% | -4% | 4% | -1%
CCC(C)C(=O)N1CCc2cc(-c3csc(N)n3)ccc21 (stereo not given) | 5.8µM* | -6% | 5.4µM* | 2.5µM* | 11µM* | 1.4µM*
Cc1ccc(OCC(=O)NNC(=O)c2ccco2)c(C)c1 | 11% | / | 12µM* | 12% | / | 2%
Cc1nc(SCc2ccc(C#N)cc2)n[nH]1 | 2% | / | -19% | 11% | / | 9%
CCN1CCN(C(=O)NC(C(=O)NC2C(=O)N3C(C(=O)O)=C(CSc4nnnn4C)CSC23)c2ccc(O)cc2)C(=O)C1=O (stereo not given) | / | -1%[39.9 µM] | / | / | -11% | /
CC(C)(C)c1ccc(OCC(=O)NC(Cc2c[nH]c3ccccc23)C(=O)O)cc1 (stereo not given) | / | / | ? | / | -9% | /
CN(C)S(=O)(=O)c1ccc2nc(NC(=O)c3cccs3)sc2c1 | 2.3µM* | -1% | 1.2µM* | 1.4µM* | 11µM* | 0.89µM*
